# Results from PubChem BioAssay AID743286 (National Center for Advancing Translational Sciences (NCATS), 2014).
# In all, about 1,100 compounds went through this assay and about 340 (31%) were called active. Not shown: some 40% with an inconclusive outcome. Calls follow the shape of the dose curve; as a rule, active = well fitted inhibition curve with a large enough effect; inconclusive = small, poorly fitted or top-dose-only effect; inactive = flat fitted curve, though single readings scatter. Only a sample is shown. Entries that show only a call come without a potency.
# Biological target: Phosphatidylinositol 5-phosphate 4-kinase type-2 alpha (Homo sapiens) (UniProt P48426)
# Assay: qHTS for Inhibitors of PI5P4K: Confirmation in Primary Assay; also: nearly all actives have a fitted effect of over 65% in size
# Conditions: PI5P4Kalpha enzyme, ADP-Glo luminescence, 60 min; series mostly up to 76.9 µM
# Excerpt: In addition to finding PI5P, we discovered the type II phosphatidylinositol 5-phosphate 4-kinase (PI5P4K) family (alpha, beta, gamma isoforms) that catalyze the conversion of PI5P to PI(4,5)P2. Alternatively, PI(4,5)P2 can also be synthesized through phosphatidylinositol-4-phosphate (PI4P) by the type I phosphatidylinositol 4-phosphate 5-kinases (PI4P5K). These PI5P4K enzymes therefore represent one way by which cells can regulate endogenous PI5P levels and play important roles in insulin signaling and in stress responses. […] A qHTS PI5P4K-alpha ADP-Glo assay was developed to identify specific modulators of human PI5P4K, phosphatidylinositol-5-phosphate 4-kinase (Type II PIPK). This assay was screened against the MLSMR containing ~400,000 small molecules (PubChem AID 652105). To confirm that the hits were not interacting with the detection enzyme system, a 1536-well counterscreen against the ADP-Glo kit (Promega) was utilized, as described in Davis et al., 2013 [1]. Davis et al., PLoS One. 2013;8(1):e54127. NIH Chemical Genomics Center [NCGC] NIH Molecular Libraries Probe Centers Network [MLPCN] MLPCN Grant: MH096575 Assay Submitter (PI): Atsuo Sasaki, Beth Israel Deaconess Medical Center
# 2 microL of PI5P4Kalpha/substrate buffer (columns 1-2, 5-48) are dispensed into Greiner white solid bottom 1536-well assay plates; column 3 receives only PI5P4Kalpha buffer as 0x substrate controls; column 4 receives only substrate buffer as 0x PI5P4Kalpha controls. Final assay buffer consists of 0.038 M HEPES pH 7.4, 0.28 mM EGTA, 0.1% CHAPS, and 5% DMSO (final concentration). Compounds are then transferred via Kalypsys pin tool equipped with 1536-pin array (10 nL slotted pins, V&P Scientific, San Diego, CA). Following addition of compound, 1 microL of ATP (5 microM final concentration, all columns) is added to initiate the reaction. ATP is diluted in an assay buffer consisting of 0.02 M HEPES pH 7.4, 60 mM MgCl2, 15 microM ATP, and 0.1% CHAPS. The plates are then incubated at room temperature for 60 minutes. ADP-Glo reagent 1 is added (2 microL) and plates incubated for 45 minutes, before ADP-Glo reagent 2 (4 microL) is added and plates incubated for 30 minutes. They are then transferred to a ViewLux high-throughput CCD imager (PerkinElmer) wherein single end-point measurements of luminescence are acquired using a clear filter.
# Potency is read from the fitted curve at half-maximal effect.
# Phosphatidylinositol 5-phosphate 4-kinase type-2 alpha (Homo sapiens), sequence (P48426 whole entry, looked up): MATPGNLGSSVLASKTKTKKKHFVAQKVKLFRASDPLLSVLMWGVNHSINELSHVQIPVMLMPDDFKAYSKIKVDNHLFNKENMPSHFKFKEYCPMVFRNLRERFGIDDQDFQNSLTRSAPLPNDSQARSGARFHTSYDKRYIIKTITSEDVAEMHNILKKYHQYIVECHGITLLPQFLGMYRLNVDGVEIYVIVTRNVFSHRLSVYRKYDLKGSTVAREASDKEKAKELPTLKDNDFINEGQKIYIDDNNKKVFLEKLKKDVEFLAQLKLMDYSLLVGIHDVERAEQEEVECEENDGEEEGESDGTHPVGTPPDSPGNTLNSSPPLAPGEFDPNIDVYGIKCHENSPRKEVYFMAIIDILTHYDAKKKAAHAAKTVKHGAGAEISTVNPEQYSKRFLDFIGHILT
row,SMILES,Potency
1,CC(=O)N1c2ccc(S(=O)(=O)NCCC(=O)N(C)C3CCCCC3)cc2CC1C (centres undefined),inactive
2,O=[N+]([O-])c1ccc(-c2cc(-c3ccc(Cl)cc3)n[nH]2)cc1,inactive
3,CC1Cc2ccccc2N1C(=O)CNc1cccc(S(=O)(=O)N2CCCC2)c1 (centres undefined),inactive
4,CCCN(C(=O)c1cccc(-n2cccc2)c1)c1c(N)n(Cc2ccccc2)c(=O)[nH]c1=O,7.08 µM (active)
5,CCOC(=O)C1=C(CC)Nc2ccccc2N=C1NC(=O)c1ccc(S(=O)(=O)N(C)C)cc1,inactive
6,Cn1nnc2cc(C(=O)NC3CC3)ccc21,inactive
7,O=c1c2c3c(sc2[nH]c(=S)n1Cc1ccco1)CCC3,7.08 µM (active)
8,O=C(O)CCC(=O)N1CCC(n2nnc3cc(C(F)(F)F)ccc32)CC1,inactive
9,COC(=O)c1ccc2c(c1)/C(=C/c1cc(Br)c(O)c(Br)c1)C(=O)N2,0.823 µM (active)
10,CNC(=O)c1nc(C)n(-c2ccc(Cl)cc2Cl)n1,inactive
11,CCCCOc1ccc(S(=O)(=O)NC(=O)C2(C)CCN2C(=O)CCc2ccccc2)cc1 (centres undefined),inactive
12,Cc1cccnc1NC(=O)CSc1nnc(COc2ccc(C(C)C)cc2)n1C,inactive
13,COc1ccc(NC(=O)CSc2nnc(-c3ccco3)c(-c3ccco3)n2)cc1OC,inactive
14,Nc1c(C(=O)O)cnc2c(-c3ccc(Cl)cc3)cnn12,6.31 µM (active)
15,COc1ccc(C(=O)N2CCC(C(=O)Nc3ccc(C)cc3)CC2)cc1,inactive
16,CCOc1ccc(S(=O)(=O)N(C(=O)c2ccco2)c2cc3sc(=O)oc3c3ccccc23)cc1,inactive
17,COC(=O)Nc1ccc(S(=O)(=O)N2CCC(C(=O)N3CCC(C)CC3)CC2)cc1,inactive
18,COc1cc(C(=O)Nc2scc(-c3ccccc3)c2C(=O)O)cc(OC)c1OC,12.6 µM (active)
19,O=c1c2ccccc2[nH]c2ccc(O)cc12,20 µM (active)
20,COc1ccc(NC(=O)CN(C)C(=O)c2cc(-c3ccco3)nc3ccccc23)cc1,5.01 µM (active)
21,O=C(NCCCN1CCOCC1)c1sc2cc([N+](=O)[O-])ccc2c1Cl,14.1 µM (active)
22,COc1ccccc1N(CC(=O)N1CCC(C(N)=O)CC1)S(=O)(=O)c1ccccc1,inactive
23,C#CCN1C(=O)S/C(=C\c2ccc(-c3ccc(C(=O)O)cc3C)o2)C1=O,12.6 µM (active)
24,CCc1ccc(C2CC(=O)N3CN(c4ccccc4)CSC3=C2C#N)cc1 (centres undefined),28.2 µM (active)
25,COc1ccc(-c2cc(C(F)F)n3ncc(C(=O)n4ccnc4C)c3n2)cc1,inactive
26,Cc1cc(C(=O)OCC(=O)Nc2cc(S(=O)(=O)N3CCOCC3)ccc2Cl)c(C)o1,inactive

row,SMILES,Potency
1,O=C(NC1CC1)c1ccc(NC(=O)C2CCC2)cc1,inactive
2,O=C(c1cccc(-n2cccc2)c1)N1CCN(S(=O)(=O)c2ccccc2)CC1,3.98 µM (active)
3,Cc1cccc(NC(c2ccc(O)cc2)c2ccc3ccc(C)nc3c2O)n1 (centres undefined),22.4 µM (active)
4,O=S(=O)(Nc1nc(-c2ccccc2)cs1)c1cc(Cl)ccc1Cl,28.2 µM (active)
5,Cc1nc2ccccc2nc1OCC(=O)NCc1ccc2c(c1)OCO2,inactive
6,CC(C)N(CCC(=O)c1ccc2ccccc2c1)Cc1ccccc1,inactive
7,O=C(COC(=O)Cc1ccsc1)Nc1cccc(F)c1,inactive
8,Cc1ccc(CNC(=O)CCS(=O)(=O)c2ccc(Cl)cc2)cc1,inactive
9,CN(C)S(=O)(=O)c1cccc(C(=O)OCC(=O)Nc2sccc2C(N)=O)c1,inactive
10,COc1ccc(CN2CCC(=O)N([C@H](CO)CC(C)C)CC2)cc1OC,inactive
11,c1cc2c(cc1C1=NNC(=NC3CC3)SC1)OCCO2,28.2 µM (active)
12,O=C(O)c1cc2c(N3CCC(Cc4ccccc4)CC3)ncnc2s1,3.98 µM (active)
13,Cc1ccc(-n2c(SCC(=O)Nc3ccc4c5c(cccc35)CC4)nc(O)cc2=O)cc1,inactive
14,COCc1cc(N2CCCCC2)nc(-c2ccccc2)n1,inactive
15,C[C@H](NC(=O)c1nc[nH]c1C(=O)N[C@@H](C)C(=O)OC(C)(C)C)C(=O)OC(C)(C)C,inactive
16,CCOC(=O)Nc1ccc(NCc2ccc(F)cc2)nc1N,31.6 µM (active)
17,CC(C)C(=O)Nc1nnc(NC(=S)Nc2ccccc2)s1,20 µM (active)
18,Cc1ccc(C)c(OC(C)C(=O)Nc2ccc(S(=O)(=O)Nc3nccs3)cc2)c1 (centres undefined),inactive
19,Cc1cc(Oc2ccc(C#N)cc2)nc(NCc2ccccc2)n1,inactive
20,COc1ccc(NC(=O)c2cc(-c3ccco3)nc3ccccc23)cc1S(=O)(=O)N1CCOCC1,6.31 µM (active)
21,CCOc1ccccc1N1CSC2=C(C#N)C(c3c(OC)ccc4ccccc34)CC(=O)N2C1 (centres undefined),20 µM (active)
22,CC(C)NC(=O)N1c2ccccc2Sc2ccccc21,inactive
23,COc1ccc(C2CC(=O)N3CN(c4ccc(C)c(Cl)c4)CSC3=C2C#N)cc1OC (centres undefined),inactive
24,CCOc1ccc(OCc2ccc(C(=O)N3CCOCC3)cc2)cc1,inactive
25,O=C(COc1cccc2ccccc12)Nc1ccc(Cl)cc1C(=O)O,25.1 µM (active)
26,c1ccc(-c2cc3nc(NCC4CC4)nc(NCC4CCCCC4)c3s2)cc1,20 µM (active)

row,SMILES,Potency
1,O=C(c1cc(-c2ccco2)nc2ccccc12)N(Cc1nnc(-c2ccc(Cl)cc2)o1)C1CC1,inactive
2,COc1cc(Cn2c3ccc(NC(=O)CCc4ccccc4)cc3c(=O)n2C)ccc1F,inactive
3,O=C1NC(c2cccs2)Nc2ccccc21 (centres undefined),inactive
4,O=C(COc1ccccc1)Nc1cccc(-c2ccc(N3CCOCC3)nn2)c1,inactive
5,COc1ccc(NC(=O)CSc2sc3c(O)cc(=O)[nH]c3c2C#N)c(OC)c1,14.1 µM (active)
6,Cc1cc(C)c2c(N)c(C(=O)Nc3c(C)n(C)n(-c4ccccc4)c3=O)sc2n1,inactive
7,CCN(CC(=O)Nc1ccc(OC)cc1)C(=O)c1ccc([N+](=O)[O-])cc1,inactive
8,COC(=O)c1c(NC(C)=O)sc(C(=O)Nc2ccccc2)c1C,inactive
9,COc1ccccc1N(CC(=O)NCc1ccco1)S(=O)(=O)c1ccc(C)cc1,15.8 µM (active)
10,O=C(NCCc1ccccc1)C(c1cccs1)N(C(=O)c1csnn1)C1CC1 (centres undefined),inactive
11,Cc1cc(NC(=O)CCCn2cc([N+](=O)[O-])cn2)n(Cc2ccc(F)cc2)n1,inactive
12,COc1ccc2c([N+](=O)[O-])c(Cl)[nH]c2c1,10 µM (active)
13,O=C(Nc1ccc2nc(-c3ccco3)c(-c3ccco3)nc2c1)N1CCN(c2ccccn2)CC1,11.2 µM (active)
14,CC1Cc2ccccc2N1C(=O)COC(=O)CCc1nc2ccccc2c(=O)[nH]1 (centres undefined),inactive
15,Cc1cc(NC(=O)CSc2cn(CCNC(=O)c3ccccc3)c3ccccc23)no1,14.1 µM (active)
16,O=C(NCc1ccc(F)cc1)C1CCN(c2cnccn2)CC1,inactive
17,CN(C)C(=S)NCc1ccccc1,inactive
18,O=C(COC(=O)c1ccc(NS(=O)(=O)c2cccs2)cc1O)Nc1nc2ccccc2s1,20 µM (active)
19,O=C(NCc1ccccc1)C(c1ccccc1)n1c(=O)c(-c2ccco2)nc2ccccc21 (centres undefined),inactive
20,Nc1nc(Nc2ccccc2)sc1C(=O)c1ccccc1,7.94 µM (active)
21,O=C(Nc1nnc(-c2ccncc2)o1)c1ccccc1,inactive
22,COc1ccc(CC(=O)NCC(=O)NC(Cc2ccccc2)C(=O)O)cc1 (centres undefined),inactive
23,N#CC1=C2SCN(c3ccccc3)CN2C(=O)CC1c1cccs1 (centres undefined),15.8 µM (active)
24,O=C(CC1C(=O)NCCN1CC1CCCCC1)NCc1cc(F)ccc1F (centres undefined),inactive
25,N#Cc1c(SCC(=O)Nc2nc3ccc(Br)cc3s2)sc2c(O)cc(=O)[nH]c12,4.47 µM (active)
26,COc1ccccc1Cc1c(-c2ccco2)nc2c(C)cc(Br)cn12,inactive

row,SMILES,Potency
1,O=S(=O)(c1ccccc1)N1N=C(c2cccs2)CC1c1ccc(Br)cc1 (centres undefined),inactive
2,CCC(C)c1nc2ccsc2c(N2CCOC2=O)c1-c1ccccc1 (centres undefined),inactive
3,O=C(Cc1cccs1)N(CC1CCCO1)C1(C(=O)NC2CCCCC2)CCCCC1 (centres undefined),inactive
4,Cc1csc(NC(=O)CSc2nc3[nH]ncc3c(=O)[nH]2)n1,inactive
5,O=C(CSc1nc(O)cc(=O)n1-c1ccccc1)Nc1nc2ccccc2s1,inactive
6,Cc1ccc(-c2nc3c(c(=O)[nH]c(=O)n3Cc3ccccc3)n2C)o1,5.62 µM (active)
7,COc1ccc(NC(C)=O)cc1NC(=O)CSc1nc2ncccc2[nH]1,inactive
8,O=C(OCC(=O)N1N=C(c2ccc(Cl)cc2)CC1c1ccco1)c1cccnc1 (centres undefined),inactive
9,O=C(CCS(=O)(=O)c1ccc(Br)cc1)NCc1ccc(F)cc1,inactive
10,CS(=O)(=O)c1ccc(C(=O)Nc2nc(-c3ccco3)c(-c3ccco3)s2)cc1,inactive
11,CC(C)(C)[C@H]1C=C(C(=O)N2CCOCC2)O[C@@H](OCc2ccc(CO)cc2)C1,inactive
12,CC(C)(C(=O)N1CCC1(C)C(=O)NS(=O)(=O)c1ccc(C#N)cc1)c1ccccc1 (centres undefined),inactive
13,COc1cc(=O)[nH]c(=O)n1C(=O)Cc1ccccc1,inactive
14,COc1ccc(C(=O)N2CCCC2(C)C(=O)O)cc1C(F)(F)F (centres undefined),inactive
15,CC(C)NC(=O)c1onc(CSc2ccccc2F)c1C(=O)O,inactive
16,CCc1ccccc1N1CSC2=C(C#N)C(c3ccccc3F)CC(=O)N2C1 (centres undefined),14.1 µM (active)
17,Cc1ccc(CNc2ncnc3ccc(-c4ccc(CO)o4)cc23)o1,inactive
18,CCn1c(C(=O)OC)cc2c1ccn2-c1ccc(F)cc1,inactive
19,COc1ccc2c(c1)c(=O)oc1c(C)c(OCc3cc(C(=O)O)oc3C)ccc12,17.8 µM (active)
20,COc1ccc(-c2cc(C(=O)Nc3ccccc3O)c3ccccc3n2)cc1,inactive
21,Oc1cc2c(cc1C(c1ccc(Cl)c(Cl)c1)N1CCCC1)OCO2 (centres undefined),12.6 µM (active)
22,COCc1c(C(=O)N2CCc3ccccc32)oc2ccccc12,inactive
23,COc1ccc(CNC(=O)CCCn2nc(C)c([N+](=O)[O-])c2C)cc1OC,inactive
24,CCC(C)n1c(SCC(=O)Nc2ccc3[nH]c(=O)[nH]c3c2)nc2ccccc2c1=O (centres undefined),inactive
25,Cc1ccc(-c2csc3ncnc(NCCC(=O)O)c23)cc1C,14.1 µM (active)
26,Cc1ccc(NCC(=O)Nc2ccc(Br)cc2)cc1C,inactive
